Pf Dd2 growth – qHTS Primary assay for Inhibitors of Plasmodium falciparum Dd2 growth in vitro; 120,000 tested, 4.3% active; Potency, µM (doses to about 28.9 µM), inactives show top-dose activity, negative = inhibition, usual class: inhibitors; P. falciparum Dd2 growth, SYBR Green, 72 h; AID 1347417, 2020; active = well fitted inhibition curve with a large enough effect;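 also: plate controls were DMSO vehicle for no effect and reference drug for full effect; nearly all actives have a fitted effect of over 65% in size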
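Readout: SYBR Green fluorescence, 485 nm excitation, 535 nm emission, after ~16 h lysis at 37C. Before that, Dd2-infected red cells (2.5% hematocrit) grew 72 h with compound, 29 uM top final concentration.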
* marks the source's active call; other numbers are inactive results; i = inactive; [ ] = another dose, or the depositor's remark. This excerpt belongs to a sample that is enriched for hits. Potency is read from the fitted curve at half-maximal effect.

SMILES	Pf Dd2 growth
COc1ccc(OC)c(S(=O)(=O)N2CCOCCNC(=O)[C@@H]3CCC[C@@H]32)c1	44.1%
CCS(=O)(=O)c1ncc(Cl)c(C(=O)Nc2c(C(=O)Nc3cccc(C)c3)oc3ccccc23)n1	-22.0%
CCN1c2cc(C(=O)NCc3ccc(Cl)cc3)ccc2C(=O)N2CCCCC21 (configuration not stated)	8.91µM*
COc1cc(C(=O)N2CCN(CCc3ccccn3)CC2)cc(OC)c1OC	2.82µM*
COc1cccc(CN2C[C@@H]3C(=O)N(CCCN4CCCC4=O)C(=O)[C@@H]3C2)c1	-8.0%
C=CCN1CC(C(=O)N2CCn3nc(Cc4ccccc4)cc3C2)CC1=O (configuration not stated)	-0.1%
CCN(Cc1ccccc1)C(=O)Cn1c(C)ccc(NS(=O)(=O)c2ccccc2)c1=O	-1.7%
CC1=C[C@@H](CNC(=O)CC(C)(C)CC(=O)O)[C@H](C(C)C)C[C@H]1Cc1nc2ccncc2[nH]1	2.0%
NC(=O)[C@H](CC1CCCCC1)NC(=O)[C@@H]1CN(C(=O)Nc2ccccc2)CCN1C(=O)C1CCNCC1	7.7%
Cc1nnnn1-c1ccc(NS(=O)(=O)NCc2ccccc2)cc1	27.4%
CCOc1ccccc1CNC(=O)CSc1nnc(C)c2c(C)n(-c3ccccc3)nc12	-4.4%
Fc1ccccc1-c1noc(-c2nc(-c3ccccc3F)no2)n1	-0.8%
CC(C)NC(=O)C1CN(Cc2ccccc2)C(=O)N1 (configuration not stated)	15.8%[44.1 µM]
CNc1ncccc1C(=O)N1CCC(O)(c2ccc(C)cn2)CC1	-4.1%
CCn1nnc2cc(C(=O)Nc3cccc(C(F)(F)F)c3)ccc21	-5.4%
CCOC(=O)c1ccc(NC(=O)c2cc3sccc3n2Cc2ccc(Cl)cc2)cc1	-4.9%
COCCc1nn2c(=O)cc(COC(=O)c3ccc(C(C)(C)C)cc3)nc2s1	14.1µM*
CCn1cc(S(=O)(=O)N2CCC(C(=O)O)(n3cccn3)CC2)cn1	-3.3%
COc1ccccc1CN1CC[C@@H]2OCC(=O)N(Cc3c[nH]c4ccccc34)[C@H]2CC1	4.47µM*
Cc1ccc(F)c(OC2(C(=O)O)CCN(S(=O)(=O)c3cnn(C)c3)CC2)c1	-4.7%
Cn1nccc1C(=O)N1CCC(N2C[C@H](O)C[C@H]2C(=O)NC2CCCCC2)CC1	-14.4%
CC(C)c1nc2c(NC(=O)COc3ccccc3)cccn2n1	i
COc1cccc(-c2cn3c(n2)sc2cc(C(=O)NCCc4ccccc4)ccc23)c1	i
Cc1ccc(C(=O)N2CCC3(CC2)N(C)C(=O)CS3(=O)=O)cc1F	23.6%
O=C(COc1ccc2nncn2n1)N1CCCC(c2ccn[nH]2)C1 (configuration not stated)	13.5%
SMILES	Pf Dd2 growth
O=C1NC2CCCCC2=C1CC(=O)N1CCc2ccccc21 (configuration not stated)	-30.0%
Cc1cc(NC(=O)c2ccc3c(c2)N(C)C2CCCCCN2C3=O)ccc1Cl (configuration not stated)	i
COc1ccc(S(=O)(=O)c2c(O)c3ccc(C(=O)NCc4ccc(Cl)cc4)cc3[nH]c2=O)cc1	-3.5%
CCn1cc(S(=O)(=O)c2cccc(Cl)c2)c(=O)c2cc(F)c(N3CCC(C)CC3)cc21	i
Cc1ccc(CC(=O)N(Cc2nc(-c3ccc(C)cc3)no2)C(C)C)cc1	-22.5%
COc1ccc(CN(C)C(=O)C2(C)CCOCC2)cc1	19.4%[44.1 µM]
O=C(NCc1ccccc1-n1ccnc1)C1CC(=O)N(Cc2cccnc2)C1 (configuration not stated)	8.5%
O=S(=O)(c1ccc(F)c(F)c1)N1CCC(n2cnnc2C2CC2)CC1	11.3%
CCN1c2cc(C(=O)Nc3ccc(OC)cc3)ccc2C(=O)N2CCCCCC21 (configuration not stated)	i
Cn1ccnc1C(=O)N1CCCC1c1nncn1Cc1ccncc1 (configuration not stated)	0.9%
CCN1c2cc(C(=O)NCc3ccc(OC)cc3)ccc2C(=O)N2CCCCCC21 (configuration not stated)	i
O=C1NC(=NC2CCCC2)C2(CCCN(Cc3ccccc3)C2)N1c1cc(F)cc(F)c1 (configuration not stated)	-21.7%
COCCn1c(Cn2ccc3ccccc32)nnc1C1CC(N)C1 (configuration not stated)	0.6%
Cc1cnc(CC2CCN(C(=O)N(C)C)C2)n1CC1CC1 (configuration not stated)	-2.7%
CCOC(=O)c1c(C)sc(-c2c(-c3ccc(OC)c(F)c3)[nH]c3c2c(=O)[nH]c(=O)n3C)c1O	428.2%[5.79 µM]
COc1ccc(-c2oc3ncn4nc(-c5ccccc5C)nc4c3c2-c2ccc(OC)cc2)cc1	58.5%
CCN(CC)c1ccc(C2Nc3ccccc3-c3cc(C)nn32)cc1 (configuration not stated)	-25.6%
O[C@@H]1C[C@@H](c2nc(-c3cccnc3)no2)N(CC2CC2)C1	-6.6%[44.1 µM]
Cc1cccc(C)c1OCC(=O)N(Cc1ccco1)Cc1ccco1	14.2%
O=C(N[C@@H]1CN(Cc2ccc(F)cc2F)C[C@H]1CO)c1ccccc1	10µM*
COCCN1CCC(N2CCN(C(=O)c3ccc(Cl)s3)CC2)C1=O (configuration not stated)	-16.6%
CCNC(=O)N1Cc2[nH]cnc2C[C@H]1C(=O)NCc1ccccc1	-12.5%[44.1 µM]
COc1ccc(CN2CCC3(C2)NC(=O)c2ccccc2CO3)cc1 (configuration not stated)	-16.5%
CCCNC(=O)N1CCC(n2c(C)cnc2C2CC2)CC1	-23.0%
CCc1cccc(-n2c(=O)c3cccnc3n2CC(=O)NCc2ccc(C)cc2)c1	1.12µM*
SMILES	Pf Dd2 growth
Cc1cc(Cl)ccc1OCCN1CCN(C(=O)[C@H]2CCC[C@H](O)C2)CC1	-20.1%
CCC(O)c1nc2ccccc2n1Cc1cc(C)ccc1C (configuration not stated)	11.2µM*
COc1cc(=O)n2c(c1C(=O)Nc1ccc(F)c(Cl)c1)CCCC2	51.0%
CCc1cccc(C)c1NC(=O)Cn1c(N(C)Cc2ccccc2)nc(C)cc1=O	11.2µM*
CCCCNC(=O)CN1C(=O)COc2ccc(S(=O)(=O)N3CCCC3)cc21	32.3%
COc1ccc(C2NC(=O)N(CC3CC3)C3=C2C(=O)OC3)cc1 (configuration not stated)	-9.6%
CCOC(=O)c1c(NC(=O)CSc2cn(CCNC(=O)c3ccc(OCC)cc3)c3ccccc23)sc2c1CCCC2	i
COC1C(=O)N(CC2CC2)C12CCN(C(=O)C1CC1)CC2 (configuration not stated)	i
CC1=C[C@@H](CNC(=O)COc2ccccc2)[C@H](C(C)C)C[C@H]1CC(=O)Nc1ccccn1	i
Cc1ccsc1CN(Cc1ccco1)c1cnc(S(C)(=O)=O)nc1C(=O)Nc1ccc(Cl)cc1	4.47µM*
CN1CCN(C[C@@H]2CN(C(=O)C3(c4ccccc4)CC3)C[C@@H]2CO)CC1	-7.2%
CN(C)c1ccc(CN2CC(Oc3ccc(F)cc3F)C2)cc1	-16.5%
N#CC1CCN(C(=O)c2nc(-c3cccc(C(F)(F)F)c3)c3ccccn23)CC1	i
c1cc(-c2ccnc(NCC3(N4CCOCC4)CCCCC3)n2)ccn1	-18.4%

Bioassay records: PubChem, National Center for Advancing Translational Sciences (NCATS)
